Values joined by “and” are separate entries in the source; they are usually repeats but may differ in a detail not shown here. Equal values may be shown once. Out of some 240,000 compounds screened, about 1,300 (0.54%) were called active. About 1% were inconclusive and are not listed. This is one part of a sample in which actives are shown more often than they occur. Calls follow the shape of the dose curve; as a rule, active = well fitted inhibition curve with a large enough effect; inconclusive = small, poorly fitted or top-dose-only effect; inactive = flat fitted curve, though single readings scatter. A structure can be active in one record and inactive in another.
Potency is read from the fitted curve at half-maximal effect.

For this assay, the target named is ATP-dependent DNA helicase Q1 (Homo sapiens) (UniProt P46063). Nature of the assay: qHTS Assay for Inhibitors of RecQ-Like Dna Helicase 1 (RECQ1). Also: nearly all actives have a fitted effect of over 30% in size.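 As to activity, negative = inhibition: plate controls were vehicle for no effect and no enzyme for full effect.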 To be noted: RECQ1 DNA unwinding, red fluorescence kinetic read; series mostly up to 57.3 µM; activity, negative = inhibition: at the top concentration. An outline of the steps: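 RECQ1T1 50 nM; forked duplex (20 bp + 30-nt ss tails) 200 nM, ATP 2 mM final; pH 8.0, 2 mM MgCl2, 2.5 ug/ml poly(dI-dC); 15 min compound preincubation; discontinuous kinetic read over 2 h at RT.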
ATP-dependent DNA helicase Q1 (Homo sapiens), sequence (P46063 whole entry, looked up): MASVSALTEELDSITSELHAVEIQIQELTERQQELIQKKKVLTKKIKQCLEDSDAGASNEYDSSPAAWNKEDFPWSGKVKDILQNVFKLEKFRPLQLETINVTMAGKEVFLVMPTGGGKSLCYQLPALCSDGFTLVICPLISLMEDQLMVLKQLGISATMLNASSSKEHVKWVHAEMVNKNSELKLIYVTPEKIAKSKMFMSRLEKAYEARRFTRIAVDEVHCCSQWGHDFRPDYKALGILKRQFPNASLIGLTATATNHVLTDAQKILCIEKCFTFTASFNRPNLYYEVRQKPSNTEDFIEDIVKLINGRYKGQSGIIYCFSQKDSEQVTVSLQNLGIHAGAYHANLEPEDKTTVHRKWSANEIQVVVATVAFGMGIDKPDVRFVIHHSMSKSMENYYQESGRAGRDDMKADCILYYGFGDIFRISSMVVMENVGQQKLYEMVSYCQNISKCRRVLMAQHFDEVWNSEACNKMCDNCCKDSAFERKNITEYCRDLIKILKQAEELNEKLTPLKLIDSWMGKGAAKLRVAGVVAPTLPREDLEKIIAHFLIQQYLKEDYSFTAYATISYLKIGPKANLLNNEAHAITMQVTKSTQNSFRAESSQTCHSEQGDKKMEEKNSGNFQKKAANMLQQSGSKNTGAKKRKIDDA
In general terms: Quantitative high-throughput screening tests each substance at several concentrations.
Take `C=CCn1c(=S)[nH]c2scc(-c3ccco3)c2c1=O`: the Potency was 31.6 µM (active).
Turning to `COC(=O)C(CC(C)C)NS(=O)(=O)c1cc(Br)ccc1Br` (stereo not drawn), the “activity, negative = inhibition” value is 0.664% (inactive).
For `Cc1ccc(OCC(=O)Nc2nnc(-c3ccco3)s2)cc1`, the “activity, negative = inhibition” value is 0.109% (inactive).
With `C=C1CCN(C(CC(C)C)C(=O)N2CCOCC2)S(=O)(=O)c2ccccc21` (stereo not drawn), the result was inactive.
As to `O=C1c2cccc(OCC(=O)N3N=C(c4cccs4)CC3c3ccc(F)cc3)c2CCN1Cc1ccccc1` (stereo not drawn), the “activity, negative = inhibition” value is -5.93% (inactive).
On to `CCC1=NN2C(=N)/C(=C/c3cc(C)n(-c4ccccc4)c3C)C(=O)N=C2S1`, for which the “activity, negative = inhibition” value was 16.2% (inactive).
With `COc1cccc(-c2cc(=O)c3cc(NC(=O)c4ccc(C)cc4)ccc3[nH]2)c1`, the “outcome” value is “inactive [at 81.1 µM]”.
On to `C=CCn1c(SCc2csc(C)n2)nc2scc(-c3ccc(C)o3)c2c1=O`, for which the “activity, negative = inhibition” value was -1.43% (inactive).
The same measure, in the same setting: with `COC(OC)c1ccnc(SCc2ccccc2Cl)n1` the figure was -7.6% (inactive).
Regarding `O=[N+]([O-])c1ccc(C=Nc2ccc(Cl)cc2Cl)s1`, the Potency was 25.1 µM (active).
For the compound `O=C(CSC1=Nc2ccccc2C2=NC(CC(=O)NCc3ccco3)C(=O)N12)NCc1ccco1` (stereo not drawn), the compound was classed as inactive.
Take `N#Cc1ccccc1CN1C(=O)S/C(=C/c2cccn2-c2cccc(C(=O)O)c2)C1=O`: the Potency is 28.2 µM (active).
`COc1c(O)cc2oc(-c3ccc(O)c(O)c3)cc(=O)c2c1O`: the Potency was 11.2 µM (active) and 8.91 µM (active).
On to `CC(C)C1N=C2c3ccccc3N=C(SCC(=O)c3ccc(O)c(O)c3)N2C1=O` (stereo not drawn), for which the Potency was 14.1 µM (active).
As to `COc1ccc(-c2ccc(C3C4C=CCCC4(C)C(=O)N3Cc3ccccc3)c(F)c2)cc1OC` (stereo not drawn), the “activity, negative = inhibition” value was -11% (inactive).
For the compound `Cc1c(-c2cccc(Cl)c2)nc2ccccc2c1C(=O)OCC(=O)N(C)C1CCS(=O)(=O)C1` (stereo not drawn), the “activity, negative = inhibition” value is -13% (inactive).
The same measure, in the same setting: with `CC(=O)OC1C([N+]2(C)CCCCC2)C[C@H]2C3CC[C@H]4C[C@H](OC(C)=O)C([N+]5(C)CCCCC5)CC4(C)C3CCC12C` (stereo partly drawn) the figure was 44.6% (inactive).
Consider `Cc1nnnn1/C(=C\c1ccccc1)C(=O)OCC(=O)N1CC2(C)CC1CC(C)(C)C2` (stereo not drawn), for which the “activity, negative = inhibition” value was 4.69% (inactive).
For `Oc1ccc(O)c2c(O)cccc12`, the Potency is 3.98 µM (active).
Turning to `Cc1cc(=O)[nH]c(S)c1C#N`, the Potency is 22.4 µM (active).
`Cc1ccc(CNC(=O)C2(C(F)(F)F)C/C(=C\Cc3ccccc3)CCCO2)o1` (stereo not drawn): the compound was called inactive.
For the compound `O=C(COC(=O)C12CC3CC(CC(C3)C1)C2)NCc1ccco1`, the compound was classed as inactive.
For the compound `CCCCCCOC(=O)NCC(O)c1ccccc1` (stereo not drawn), the compound was called inactive.
As to `COCCNC(=O)/C(C#N)=C/c1cccc(OCc2ccccc2)c1`, the “activity, negative = inhibition” value was -4.31% (inactive).
For the compound `O=C1C2C(c3ccccc3)CC=CC2C(c2ccoc2)N1Cc1ccccc1` (stereo not drawn), the result was inactive.
With `CNC(=O)[C@]1(C(F)(F)F)C[C@H](CCc2ccccc2)CCCO1`, the call was inactive.
On to `c1ccc(C2CNCc3c2ccc2ccccc32)cc1` (stereo not drawn), for which the call was inactive.
As for `OC(CCl)CCl`, the “activity, negative = inhibition” value was -12.1% (inactive).
The same measure, in the same setting: with `Cc1cccc(C2c3[nH]c4ccccc4c3CCN2C(=O)c2cc(-c3cccn3C)n[nH]2)n1` (stereo not drawn) the figure was -1.43% (inactive).
For `CCOc1ccc(/C=C2\SC(=S)N(NC(=O)c3ccncc3)C2=O)cc1OC`, the “activity, negative = inhibition” value was -4.45% (inactive).
Still for that read-out and setting: with `COc1ccc(C2=Nn3c(nnc3-c3ccccc3O)SC2)cc1` the figure was -2.95% (inactive).
As for `O=C1OCCN1C(=O)[C@H]1[C@H](c2ccc(Cl)cc2)C(c2cccc(Cl)c2)=NN1c1ccc(Br)cc1`, the Potency is 25.1 µM (active).
Take `C/C(=N\NC(=S)NCc1ccccc1)C1CCCCC1`: the “activity, negative = inhibition” value was -13% (inactive).
For the compound `Cc1cccc(-c2cc(=O)c3cc(C)ccc3o2)c1`, the “activity, negative = inhibition” value was -3.41% (inactive).
Same read-out and setting: with `CCOC(=O)COc1cc(O)c2c(=O)cc(-c3ccccc3)oc2c1` the figure was -4.89% (inactive).
On to `COc1ccc(C2/C=C\CN(Cc3ccco3)C(C)C(=O)N2Cc2ccc(F)cc2)cc1` (stereo not drawn), for which the result was inactive.
The same measure, in the same setting: with `Cc1ccc(-n2nc3c(c2NC(=O)c2ccc4c(c2)OCO4)CSC3)c(C)c1` the entry was “inactive”.
With `O=C(N/N=C/c1ccccn1)c1cccnc1`, the “activity, negative = inhibition” value was 6.97% (inactive).
On to `COc1cc(C(=O)NCc2nnc(SCC(=O)Nc3nc4ccc(C)cc4s3)o2)cc(OC)c1OC`, for which the Potency was 39.8 µM (active).
On to `Cc1ccc(S(=O)(=O)Oc2ccc(/C=N/NC(=O)c3c(Cl)cnn3C)cc2)cc1`, for which the “activity, negative = inhibition” value was -2.22% (inactive).
On the same count and under the same terms, under `CC(C)(C)c1cc(C(=O)N/N=C/c2ccc([N+](=O)[O-])s2)n[nH]1` stands 6.11% (inactive).
As to `Cc1ccc(NC(=O)CC2S/C(=N/N=C3\CCCc4ccccc43)NC2=O)cc1` (stereo not drawn), the Potency was 25.1 µM (active).
In the case of `O=c1cc(-c2ccc(O)c(O)c2)oc2cccc(O)c12`, the Potency is 25.1 µM (active).
Take `COc1ccc(NC(=O)Cn2c(=O)n(Cc3ccco3)c(=O)c3ccccc32)cc1`: the “activity, negative = inhibition” value is -4.47% (inactive).
Same read-out and setting: with `CCOc1ccc(NC(=O)CCC(=O)N/N=C/c2ccc([N+](=O)[O-])s2)cc1` the figure was 4.95% (inactive).
As for `CCOCCOC(=O)C(C)Oc1ccc(Oc2ncc(C(F)(F)F)cc2Cl)cc1` (stereo not drawn), the Potency result is “inactive”.
With `Cc1cc(C)c(OCC(=O)N/N=C/c2ccco2)c(C)c1`, the Potency entry was “inactive”.
Turning to `N#C/C(=C\c1ccc(O)c(O)c1)C(=O)NCc1ccccc1`, the Potency result was “inactive and 31.6 µM (active)”.
For the compound `Cc1cc2nc3c(=O)n(Cc4ccccc4)c(=O)[nH]c3nc2cc1N`, the “activity, negative = inhibition” value is -6.41% (inactive).
In the case of `CSc1ccccc1N1CCN(CCCCCC(=O)NC2CCCc3ccccc32)CC1` (stereo not drawn), the call was inactive.
In the case of `COc1ccc(CCCOC(Cn2ccnc2)c2ccc(OC)cc2)cc1` (stereo not drawn), the compound was classed as inactive.
Consider `C=C1CCN(Cc2ccc(OC)cc2)S(=O)(=O)c2ccccc21`, for which the “activity, negative = inhibition” value was -11.7% (inactive).
In the case of `O=c1cc(-c2ccc(O)cc2)oc2c(-c3cc(-c4cc(=O)c5c(O)cc(O)cc5o4)ccc3O)c(O)ccc12`, the “activity, negative = inhibition” value was -15.9% (inactive).

For the origin of these results see PubChem BioAssay AID2549 (National Center for Advancing Translational Sciences (NCATS), 2010).
